TrxR1 substrate: rat thioredoxin reductase 1 substrate activity; purified TrxR1 substrate turnover, NADPH consumption readout; Potency, µM (doses to about 114 µM), for the others: top-dose activity change, negative = substrate turnover; O89049; 390,000 tested, 0.01% active; also: % is scaled to controls: 0 for no effect and ±100 for the full control effect; nearly all actives have a fitted effect of over 50% in size
Target sequence (O89049 whole entry, looked up): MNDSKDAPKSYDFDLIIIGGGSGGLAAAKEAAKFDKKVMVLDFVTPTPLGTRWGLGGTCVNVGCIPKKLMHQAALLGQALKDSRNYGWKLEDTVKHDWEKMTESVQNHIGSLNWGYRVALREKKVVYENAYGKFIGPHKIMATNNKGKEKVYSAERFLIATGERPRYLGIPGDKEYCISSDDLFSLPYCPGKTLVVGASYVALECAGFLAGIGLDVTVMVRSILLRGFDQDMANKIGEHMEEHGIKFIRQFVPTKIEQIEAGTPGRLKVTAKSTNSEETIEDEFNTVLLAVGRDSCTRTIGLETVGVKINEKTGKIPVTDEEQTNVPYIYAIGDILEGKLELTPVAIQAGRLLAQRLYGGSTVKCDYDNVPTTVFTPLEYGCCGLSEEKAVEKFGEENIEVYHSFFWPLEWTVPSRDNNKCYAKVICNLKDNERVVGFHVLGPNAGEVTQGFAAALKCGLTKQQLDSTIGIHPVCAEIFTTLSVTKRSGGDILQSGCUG
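Rat TrxR1, dispensed at 90 nM, was prereduced with 400 uM NADPH (final) for 5 min at ~22 deg C, then incubated with compound 15 min before 400 uM selenite. A first-read NADPH fluorescence drop versus no-compound background flagged substrates.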
ALOX12 inh: ALOX12 (human) lipoxygenase inhibition; 580,000 tested, 1.1% active; Potency, µM (highest dose often 108 µM), without a hit: at the highest dose activity change, negative = inhibition, usual class: inhibitors; purified 12hLO, xylenol orange hydroperoxide absorbance; AID 1671190; P18054; also: % is scaled to controls: 0 for no effect and ±100 for the full control effect
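Purified human 12hLO at 150 nM in 25 mM Hepes, 0.01% Triton X-100, pH 7.0, preincubated 15 min at room temperature with compound. Reaction started with 40 uM arachidonic acid, 30 min at room temperature. Hydroperoxide measured by Fe-xylenol orange, 573/405 nm absorbance ratio.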
rTrxR1 inhibitor: rat TrxR1 inhibition. 390,000 tested, 1% active. O89049. Potency, µM (series often up to 114 µM), for inactives: at the top dose activity change, negative = inhibition, hits mostly inhibitors. recombinant rTrxR1, NADPH fluorescence consumption, selenite substrate; also: % is scaled to controls: 0 for no effect and ±100 for the full control effect; nearly all actives have a fitted effect of over 65% in size
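Rat TrxR1 (90 nM in the dispensed reagent) was pre-reduced with 400 uM NADPH for 5 min at room temperature, then incubated with compound for 15 min. After 400 uM selenite was added, NADPH fluorescence (Ex 340/Em 450 nm) was followed for 8 min.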
Apoferritin bind: binds horse apoferritin like a general anesthetic | apoferritin/1-aminoanthracene competitive binding, fluorescence | Potency, µM (series often up to 77.5 µM), for the others: at the highest dose activity change, negative = displacement, actives largely listed as inhibitors | 350,000 tested, 0.074% active | AID 485281; also: % is scaled to controls: 0 for no effect and ±100 for the full control effect; nearly all actives have a fitted effect of over 20% in size
Target sequence (P02791 2-175 limits assumed): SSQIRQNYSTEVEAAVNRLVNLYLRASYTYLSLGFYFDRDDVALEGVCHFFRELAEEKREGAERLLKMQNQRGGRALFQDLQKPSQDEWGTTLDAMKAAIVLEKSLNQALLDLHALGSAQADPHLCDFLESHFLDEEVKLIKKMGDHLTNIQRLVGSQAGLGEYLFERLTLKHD
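Steps: apoferritin (10 uM) was premixed with half-saturated 1-AMA in PBS, compounds were pin-transferred, plates stood 10 min at room temperature, fluorescence was read at 380/535 nm, and curves were fitted with a Hill equation.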
GRP78 ERSR act: ER stress response induction in glioma. U87-MG GRP78 promoter luciferase reporter, 16 h. Potency, µM, inactives show at the top dose activation, usual class: activators. 420,000 tested, 0.02% active. AID 602332; also: series mostly up to about 76 µM; % of control where 0% means no effect; nearly all actives have a fitted effect of over 35% in size
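Stably transfected U87-MG glioma cells carrying a GRP78-based luciferase sensor; 16 h compound incubation. Luminescence end-point read 10 min after Bright-Glo addition at room temperature.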
mIDH1 inhibitor: human IDH1 R132H inhibition | O75874 | IDH1-R132H enzyme, NADPH consumption, diaphorase/resazurin fluorescence | AID 602179 | Potency, µM (doses to about 76.6 µM), for the others: top-dose activity change, negative = inhibition, actives largely listed as inhibitors | 390,000 tested, 0.093% active; also: % is scaled to controls: 0 for no effect and ±100 for the full control effect; nearly all actives have a fitted effect of over 65% in size
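IDH1-R132H (0.5 ug/mL dispensed) in pH 7.5 Tris buffer was preincubated 30 min with compound, then given a substrate mix of 0.016 mM NADPH and 2 mM alpha-KG for 80 min at room temperature; remaining NADPH was read by diaphorase/resazurin fluorescence.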
* = called active by the depositor; ? = inconclusive; . = not tested or not shown; ! = a repeat was not active; [ ] = dose if it differs, or a comment. Sampled rows, rich in hits. Any-hit rate of the full collection: about 1.7%. Calls follow the shape of the dose curve; as a rule, active = well fitted curve in the direction sought with a large enough effect; inconclusive = small, poorly fitted or top-dose-only effect, or another doubt; inactive = no such curve, though single readings can be large; an effect the other way counts as inactive or inconclusive. Potency is read from the fitted curve at half-maximal effect.

SMILES | TrxR1 substrate | ALOX12 inh | rTrxR1 inhibitor | Apoferritin bind | GRP78 ERSR act | mIDH1 inhibitor
COc1cccc(Nc2nc(C(N)C3CCCCC3)cs2)n1 (centres undefined) | . | -8.4% | . | . | -8.4% | .
O=C1C(N2CCN(S(=O)(=O)c3cccc(F)c3)CC2)CCN1CCc1ccccc1 (centres undefined) | . | 19.3% | . | . | . | .
COc1cc(C)c(C(C)C)cc1S(=O)(=O)n1ccnc1C(C)C | . | -13.3% | . | . | . | .
OC1(CN2CCN(c3nccs3)CC2)CNCCOC1 (centres undefined) | . | 10µM* | . | . | . | .
O=C1Cc2ccccc2C(=O)N1Nc1ccccc1 | -7.4% | ? | 50.1µM* | . | 3.4% | -1.1%
CC(=O)NNC(=S)Nc1ccc(Br)cc1Cl | . | 9.6% | . | . | . | .
Oc1ccc(/C=C/c2ccc(/C=C/c3ccc(O)cc3)c(Br)c2)cc1 | 75.1%[57.1 µM] | . | 22.4µM* | . | ? | .
O=C(Oc1ccc2ccc(=O)oc2c1)c1ccccc1 | 28.4% | 0.0% | 18.0% | -8.4% | -3.5% | 8.8%
COCCN(CC(=O)NC1CCCCC1)C(=O)/C=C/C(=O)c1ccc(OC)cc1O | 8.6%[57.1 µM] | -16.7% | 2µM* | -14.7% | -13.1% | -1.2%
Cc1ccc2c(c1)C(c1ccc(F)cc1)N(C(=O)COc1ccc(Cl)cc1Cl)CC(=O)N2 (centres undefined) | 7.8%[2.29 µM] | -24.4% | 26.7% | 0.3% | -4.5% | 9.8%
CCC(NC(=O)OCc1ccccc1)C(=O)Oc1ccc2ccc(=O)oc2c1 (centres undefined) | 117.1% | . | 50.1µM* | 343.1% | -1.7% | -0.5%
CCOC(=O)N1CCN(CC(=O)Nc2nc3ccc(OC)cc3s2)CC1 | -3.5% | 44.7µM* | -4.9% | -9.8% | 0.5% | 10.4%
C=CCN1C(=O)[C@H]2CCC=C[C@H]2[C@@H]1c1cccc(C)c1 | 3.6% | ? | -28.2% | . | -0.1% | 11.8%
C#CCOCCOCCOCCNc1nc(N2CCN(C(=O)[C@H](CC(N)=O)n3cc(C(N)[C@H](C)CC)nn3)CC2)nc(N2CCN(C(=O)[C@H](CC(N)=O)n3cc(C(N)[C@@H](C)CC)nn3)CC2)n1 (some centres undefined) | 8.3% | 0.631µM* | 9.5% | . | -4.2% | -9.3%
COCC(=O)Nc1sc2c(c1C(=O)OC)CCCC2 | 0.3% | ? | 7.7% | -12.8% | -1.0% | 5.1%
CCOC(=O)c1ccc(N=c2ssnc2Cl)cc1 | -16.4% | 2.24µM* | ? | -15.4% | 5.0% | -19.0%
Cn1c(=O)c([N+](=O)[O-])c(Cl)c2ccccc21 | 7.9%[57.1 µM] | 0.0% | 2.24µM* | -8.8% | -14.4% | -3.8%
CN1CCN(CC(=O)N2N=C(c3cccs3)CC2c2ccco2)CC1 (centres undefined) | -7.5% | 2.7% | -16.5% | -9.7% | -3.0% | 2.5%
O=C(O)c1ccc(NC(=S)NC(=O)c2ccc(-c3ccc(Br)cc3)o2)cc1 | 4.6%[57.1 µM] | 17.8µM* | ? | -6.1% | 3.9% | 19.3%
CCOC(=O)C1CCN(Cc2cc(=O)oc3ccc(Cl)cc23)CC1 | . | 8.2% | . | . | . | .
CN(C)c1ccc(CN2CCCCCC2)cc1 | 1.5% | -1.4% | 12.0% | -6.4% | 1.9% | 7.3%
COc1ccc(-c2csc3ncnc(N4CCN(C(=O)c5ccco5)CC4)c23)cc1 | 8.5% | ? | 56.2µM* | . | -1.9% | 10.6%
Cc1c(C)c2c(OCC(=O)N3CCC(C(=O)O)CC3)cc3c(c2oc1=O)CCC(C)(C)O3 | 602.2% | . | 79.4µM* | 56.3% | -0.1% | -8.6%
Nc1nnc(-c2ccncc2)s1 | 82.2%[57.1 µM] | -25.5% | -4.6%[57.1 µM] | -1.7% | -0.1% | -2.4%
Cc1cc(/C=C(/C#N)c2ccccn2)c(C)n1C1CC1 | . | 11.2µM* | . | . | . | .
SMILES | TrxR1 substrate | ALOX12 inh | rTrxR1 inhibitor | Apoferritin bind | GRP78 ERSR act | mIDH1 inhibitor
CC(=O)NCC(=O)N1Cc2ccccc2CC2(CCCCN2CC2CCCC2)C1 (centres undefined) | . | 4.8%[6.33 µM] | . | . | . | .
C#CCOCCOCCOCCNc1nc(N2CCN(C(=O)[C@H]([C@@H](C)CC)n3cc(CCCN=C(N)N)nn3)CC2)nc(N2CCN(C(=O)[C@H]([C@@H](C)CC)n3cc(CCC(=O)O)nn3)CC2)n1 | 0.1% | 10µM* | ? | . | -1.2% | -4.9%[38.3 µM]
Cc1ccc(CN2CCC3(C2)NC(=O)c2ccccc2O3)cc1 (centres undefined) | . | -18.4%[176 µM] | . | . | . | .
Cc1cc(C)c2c(=O)n(CC(=O)Nc3cccc(Cl)c3C)sc2n1 | 3.2% | 0.708µM* | -11.7% | -13.4% | -11.1% | 1.3%
CCn1c(-c2cc(-c3cc(OC)ccc3OC)nc3ccccc23)n[nH]c1=S | 14.2% | 20µM* | 16.2% | -3.5% | -5.5% | -0.1%
CCN(c1ccc(C)cc1)S(=O)(=O)c1nnc(NC(=O)c2ccco2)s1 | -3.6% | -14.8% | 56.2µM* | 0.2% | -4.7% | 0.0%
Clc1ccc(N=c2ssnc2Cl)cc1 | -3.5% | ? | -17.4% | -5.4% | 9.6% | ?
COc1cccc(-c2cnc3c(NC=O)cc(-c4ccc(OC)cc4OC)cn23)c1 | . | -0.6% | . | . | -5.3% | .
Cc1cc(N2C(=O)CC(N3CCN(c4ccc(C(=O)c5cccs5)cc4)CC3)C2=O)no1 (centres undefined) | 6.7%[57.1 µM] | 31.6µM* | 3.6%[57.1 µM] | -18.4% | -1.3% | 5.9%
CCCCCCCCCCCCCCCC[N+](C)(C)Cc1ccc(F)cc1 | -2.9% | 44.7µM* | -7.1% | . | -9.7% | 5.0%
C[N+]1(CC[N+]2(C)CCCCC2)CCCCC1 | . | 3.98µM* | . | . | . | .
COc1ccc(-c2csc(CCN3N=C(C)CC3=O)n2)cc1 | -11.8%[57.1 µM] | -17.9% | 15.4%[57.1 µM] | -14.5% | 11.4% | 4.0%
O=C(/C=C/c1ccccc1)N(Cc1cccc(Cl)c1)C1CCS(=O)(=O)C1 (centres undefined) | -20.3%[11.4 µM] | 0.0% | 23.2%[11.4 µM] | -2.5% | -2.4% | 6.9%
CCOc1cc(=O)n2c(c1C(=O)Nc1ccc(F)cc1)CCCC2 | . | 36.8% | . | . | . | .
COC(=O)C1=CC(=O)C=C(OC)[C@@]12Oc1cc(C)cc(OC)c1C2=O | . | 4.47µM* | . | . | . | .
CCCC1=NN(c2ccc([N+](=O)[O-])cc2)C(=O)/C1=C\N(C)C | -14.7% | 44.7µM* | -24.8% | -13.8% | -0.1% | 6.7%
COCCCNC(=O)/C(C#N)=C/c1c(C)[nH]c2ccccc12 | . | 39.8µM* | . | . | . | .
COc1ccccc1C1(CC(=O)O)CCOC(C(C)C)C1 (centres undefined) | 8.2%[57.1 µM] | 0.0% | 19.1% | 0.9% | -4.4% | 6.3%

Screens as filed in PubChem.
